A selection: hits, their analogues and other compounds. The true share with any hit is near 14%.
USP30 inh: inhibitors of human USP30 deubiquitinase | purified USP30, Ub-rhodamine cleavage fluorescence | AID 1645860, 2021 | actives 5.3% (n = 47,000) | inhibition, % at 25 µM | Ubiquitin carboxyl-terminal hydrolase 30 (Homo sapiens), Q70CQ3
USP28 block: inhibitors of human USP28 deubiquitinase; actives 3% (n = 47,000); inhibition, % at 25 µM; AID 1645857, 2021; purified USP28, Ub-rhodamine cleavage fluorescence, 30 min
USP17 block: inhibitors of human USP17 deubiquitinase | Ubiquitin carboxyl-terminal hydrolase 17-like protein 5 (Homo sapiens), A8MUK1 | purified USP17, Ub-rhodamine cleavage fluorescence, 3 h | inhibition, % at 50 µM | actives 6.5% (n = 47,000)
Target sequence (A8MUK1 whole entry, looked up): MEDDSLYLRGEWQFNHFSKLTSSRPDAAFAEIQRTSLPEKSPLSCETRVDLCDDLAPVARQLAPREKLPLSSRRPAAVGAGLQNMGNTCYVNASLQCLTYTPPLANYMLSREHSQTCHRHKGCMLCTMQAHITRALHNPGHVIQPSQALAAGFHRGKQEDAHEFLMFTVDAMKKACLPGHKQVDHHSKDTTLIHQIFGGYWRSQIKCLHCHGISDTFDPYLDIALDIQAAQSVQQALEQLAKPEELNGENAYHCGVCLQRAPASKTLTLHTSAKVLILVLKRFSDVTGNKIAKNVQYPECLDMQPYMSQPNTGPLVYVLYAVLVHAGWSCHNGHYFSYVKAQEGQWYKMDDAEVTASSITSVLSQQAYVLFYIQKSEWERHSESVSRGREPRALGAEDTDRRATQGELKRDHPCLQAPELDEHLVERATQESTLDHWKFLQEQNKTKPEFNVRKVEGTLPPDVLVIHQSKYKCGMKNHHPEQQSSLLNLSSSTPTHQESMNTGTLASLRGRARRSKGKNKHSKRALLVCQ
USP8 block: inhibitors of human USP8 deubiquitinase; inhibition, % at 20 µM; AID 1645853, 2021; Ubiquitin carboxyl-terminal hydrolase 8 (Homo sapiens), P40818; actives 4.2% (n = 47,000); purified USP8, Ub-rhodamine cleavage fluorescence, 30 min
* = called active by the depositor; i = inactive; . = not tested or not shown. No stated cut-off is given here; in the data, active means inhibition above about 30%; inactive means the rest.

SMILES	USP30 inh	USP28 block	USP17 block	USP8 block
O=C(CC1SCCNC1=O)Nc1cccc2ccccc12 (stereo not given)	-8	-10	0	-27
CCN1C(=O)Cc2cc(NC(=O)c3ccc(-c4ccccc4)cc3)ccc21	-46	27	-19	7
O=C(COc1ccc(C(=O)c2ccccc2)cc1)Nc1ccc2c(c1)OCO2	15	23	0	-18
COc1ccccc1NC(=O)CSc1nc(C)nc2c1oc1ccccc12	35*	18	26	20
COc1ccccc1OC[C@@H]1C[C@@]1(C(=O)N1CCOCC1)c1ccccc1OC	6	-2	0	0
O=C(Cc1ccc(S(=O)(=O)NC2CCCCCC2)s1)N1CCCC1	-88	-26	-4	-8
CCc1ccc(C(=O)Nc2ccc(OC)c(OC)c2)cc1	1	20	12	-1
Cc1ccc2[nH]cc(S(=O)(=O)c3ccc(C)c(F)c3)c(=O)c2c1	-34	-19	60*	17
O=C1O[C@@H]2[C@H](O)[C@@H](O)O[C@@H]2[C@@H]1O	14	3	3	9
CCn1cc(CN2CCC(C(=O)Nc3ccccc3-c3cccc(OC)c3)CC2)c(C)n1	4	7	-8	0
Cc1cc(NC(=O)CN2C(=O)C(=O)c3ccccc32)ccc1-n1ncnn1	-12	-14	6	32*
O=[N+]([O-])c1ccc(NCC2COc3ccccc3O2)c(Cl)c1 (stereo not given)	26	72*	7	-3
CCn1c(C(=O)O)c(CNCCCc2ccccc2)c2ccc(C)cc21	13	1	-3	-4
COc1ccc(C)cc1-n1nnnc1SCC(=O)c1cc(C)ccc1C	32*	22	4	-11
Cn1cc2cccc(NC(=O)c3ccc(F)cc3)c2n1	-3	9	87*	91*
COc1ccc(-c2nn3c(N4CCN(c5ccccn5)CC4)cc(C)nc3c2C)cc1	.	.	84*	3
Cc1ccc(S(=O)(=O)N2CCC(n3cnc4ccc(C)cc4c3=O)CC2)cc1	35*	14	18	0
O=C(Cc1ccccc1F)N1CCC2(CC1)CC1(CO2)Nc2ccccc2-n2cccc21 (stereo not given)	-17	1	53*	94*
COc1ccc(Br)cc1CNC(=O)C(C)n1c(=O)c2cccn2c2cccnc21 (stereo not given)	-109	-1	30	8
Cc1ccc2c(C)c(C(=O)Nc3ccc4c(c3)NC(=O)CO4)oc2c1	.	.	28	0
Cc1ccc(Nc2nc(NCCc3ccccc3)nc3c2cnn3C)cc1	16	-9	74*	-6
O=C(Cn1ccc2ccn(CC3CC3)c2c1=O)N1CCOCC1	-19	-4	-1	1
Cc1ccc(-c2noc(Cn3c(=O)[nH]c4cc5c(cc4c3=O)OCO5)n2)cc1	-32	4	2	55*
Cc1c(Cl)cccc1NC(=O)c1[nH]nc2c1COc1ccccc1-2	-182	-54	-31	35*
CCC(=O)N1c2ccccc2NC2=C(C(=O)CC(c3ccco3)C2)C1c1ccc(OC)c(OC)c1 (stereo not given)	-15	3	0	0
SMILES	USP30 inh	USP28 block	USP17 block	USP8 block
Cc1cc2oc(=O)cc(COC(=O)c3ccc4[nH]c(C)c(C)c4c3)c2cc1Cl	-98	-2	46*	23
Cn1c2ccccc2c(=O)c2c(=O)n(-c3ccccc3)c(-c3ccc(F)cc3)nc21	4	-9	43*	7
Cc1ccc(-c2n[nH]c3c2C(c2ccccc2F)N(c2ccccc2)C3=O)cc1 (stereo not given)	55*	3	69*	71*
Cc1cc(Nc2ccc(Cl)cc2)n2nc(-c3ccco3)nc2n1	-163	0	36*	9
CCOc1ccccc1C(=O)Oc1ccc2c(C)cc(=O)oc2c1	31*	8	59*	35*
Fc1ccc(N2CCN(c3ncnc4nc[nH]c34)CC2)cc1	7	-13	-2	-11
COC(=O)c1cc2c(ccn2C)n1Cc1ccc(F)cc1	-372	-72	-15	52*
c1ccc(-c2nn3c(-c4ccco4)nnc3c3ccccc23)cc1	-2	0	1	8
CS(=O)(=O)c1ccc(NC(=O)C2CN(c3nc4c(F)cccc4s3)C2)cc1	2	15	55*	-11
CCOc1ccc(CNC(=O)CCn2cnc3ccccc3c2=O)cc1	3	-5	-106	64*
Cc1ccccc1C(CC(=O)N1CCN(c2ccccc2)CC1)n1cccc1 (stereo not given)	-20	-7	1	-7
COc1ccc(C(C)=O)c2cc(C#N)oc12	2	-2	30*	7
CCOC(=O)CNC(=O)N1CCC(=O)N(C)c2ccccc2C(OC)C1 (stereo not given)	1	-3	0	-26
COc1cc(NC(=O)Cn2nc(-c3ccc(F)cc3)ccc2=O)ccc1-n1cnnn1	43*	15	79*	39*
Cc1ccc(S(=O)(=O)Nc2nc(-c3ccc4c(c3)NC(=O)C(C)O4)c(C)s2)cc1 (stereo not given)	26	22	.	50*
Cc1ncc(-c2ccccn2)c(-c2ccc(CNC(=O)Cc3sc(C)nc3C)cc2)n1	-1	1	8	36*
O=c1[nH]c(C2CCN(S(=O)(=O)c3ccc(S(=O)(=O)NC4CCCCC4)cc3)CC2)nc2c1nnn2Cc1ccc(F)cc1	40*	44*	47*	36*
CC(=O)OCCc1c(C)nc2nc(-c3ccc(C)cc3)[nH]n2c1=O	10	-3	7	4
O=C(Nc1ccc(CN2CCOCC2)cc1)C1CCCN(c2ncccn2)C1 (stereo not given)	14	4	0	7
Cn1c(SCCOc2ccccc2)nnc1-c1ccc2c(c1)OCCCO2	7	4	3	3
Clc1ccc2c(NCc3cccs3)ncnc2c1	22	34*	12	8
CC(C)CNC(=O)c1cc(=O)[nH]c2ccc(S(=O)(=O)Nc3ccc(F)cc3)cc12	25	7	36*	4
c1ccc2c(-c3nc(C4CC4)no3)nnc(NC3CCCCC3)c2c1	33*	17	1	12
NC(=O)[C@@H]1CN2CCN(S(=O)(=O)c3ccccc3)C[C@@H]2[C@H]1c1ccccc1	0	0	-3	0
O=C(Nc1c(C(=O)Nc2ccc3c(c2)OCO3)oc2ccccc12)c1cc2ccccc2o1	-25	-6	0	79*
Cc1ccc(CNC(=O)Cn2ccc3ccn(C)c3c2=O)cc1	23	17	23	-187
Cc1ccc2ncc(S(=O)(=O)c3ccccc3)c(N3CCN(C)CC3)c2c1	7	-1	0	0
O=C(CCn1cnnn1)N1C[C@@H](O)[C@H](N2CCc3ccccc3C2)C1	0	2	0	6
COc1ccc(CCNC(=O)c2cc(-c3cccnc3)n[nH]2)cc1OC	17	18	0	25

High-throughput results (PubChem)
